Data published in PubChem BioAssay (NCI).
About 83,000 compounds went through this panel and 20% of them were active in at least one assay; those are over-represented in the sample as a whole.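 Step 1: grow cells in 96-well plates. Step 2: add test compound at a single concentration. Step 3: incubate 48 h. Step 4: record percent growth.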 Calls of active or inactive are those of the source. How the source made its calls: active means growth percent below 10; inactive means the rest.

Columns and labels:
Experiment in all cases: NCI-60 one-dose screen, 48 h (100 = growth as untreated, 0 = no growth, -100 = all killed)
Settings in all cases: 10 µM unless noted
[1] = system: NCI-H23 lung
[2] = system: NCI-H226 lung
[3] = system: NCI-H322M lung
[4] = system: HOP-62 NSCLC
[5] = system: NCI-H460 lung
[6] = system: HOP-92 NSCLC
[7] = system: A549/ATCC NSCLC
[8] = system: 786-0 renal
[9] = system: COLO 205 colon
[10] = system: DU-145 prostate
[11] = system: K-562 leukemia
[12] = system: MALME-3M melanoma
[13] = system: MDA-MB-231 breast
[14] = system: RXF 393 renal
[15] = system: SF-268 CNS
[16] = system: SF-295 CNS
[17] = system: SF-539 CNS
[18] = system: UACC-257 melanoma
[19] = system: M14 melanoma
[20] = system: NCI-H522 lung

Measured: growth

CC(=O)OC[C@@]1(C)C2CC[C@]3(C)C(CC=C4C5CC(C)(C)CC[C@]5(C(=O)Nc5ccc(C)cc5)CC[C@]43C)[C@@]2(C)C[C@@H](OC(C)=O)[C@@H]1OC(C)=O (stereo not given in full)
inactive: [1] 49.3% | [2] 50.6% | [3] 72.8% | [4] 44.4% | [5] 13.5% | [6] 55.8% | [7] 41.4% | [8] 57.1% | [9] 48.8% | [10] 49% | [11] 21.6% | [12] 60.6% | [13] 66.1% | [14] 82.2% | [15] 57.4% | [16] 31.2% | [17] 43.1% | [18] 23.9% | [19] 51.9%

NS(=O)(=O)c1ccc(-n2cc(-c3cccc(NC(=O)c4ccc(Cl)c(C(F)(F)F)c4)c3)nn2)cc1
active: [1] -4.59% | [4] 3.02% | [6] -5.36% | [7] 4.33% | [9] 2.2% | [13] -5.26% | [16] 7.53% | [17] -38.8%
inactive: [2] 10% | [3] 33.4% | [5] 18.1% | [20] 45.8% | [8] 22.5% | [10] 18.3% | [12] 39.9% | [15] 29.4% | [18] 39.1% | [19] 16.2%

COc1cc(OC)cc(C(=O)Nc2cccc(-c3cn(-c4ccc(S(N)(=O)=O)cc4)nn3)c2)c1
active: [4] 6.62%
inactive: [1] 80.3% | [2] 57.5% | [3] 89.9% | [5] 82.8% | [6] 24.2% | [7] 90.9% | [8] 74.6% | [9] 109% | [10] 97.2% | [12] 79.9% | [13] 67.5% | [14] 57.5% | [15] 50.3% | [16] 63% | [17] 60.3% | [18] 101%

COc1ccc(C2=NN(c3ccccc3)C(c3ccc(OC)c(OCc4ccccc4)c3)C2)cc1OC (stereo not given)
inactive: [1] 99.8% | [2] 85.4% | [3] 102% | [4] 96.7% | [5] 105% | [6] 109% | [7] 101% | [8] 90.9% | [9] 115% | [10] 105% | [11] 95% | [12] 92.6% | [13] 100% | [14] 98.1% | [15] 96.5% | [16] 107% | [17] 99.9% | [18] 103% | [19] 104%

COc1ccc(C(=O)/C=C/c2c(F)cccc2Cl)cc1S(N)(=O)=O
active: [1] -16% | [4] 2.33% | [5] 3.49% | [6] 9.66% | [20] -61.1% | [7] 8.28% | [8] 0.405% | [9] -84.7% | [10] -0.489% | [14] -44.4% | [17] -62.9% | [19] -59.4%
inactive: [2] 22.2% | [3] 17.4% | [12] 12.7% | [13] 17.2% | [15] 24.4% | [16] 12.7% | [18] 12.7%

Cc1cc(C)n(-c2ccc3nnc(-c4ccccc4)n3n2)n1
inactive: [1] 94.1% | [2] 105% | [3] 110% | [4] 122% | [5] 104% | [6] 85.2% | [20] 74.7% | [7] 99.6% | [8] 93.9% | [9] 115% | [10] 92.2% | [12] 108% | [13] 117% | [14] 90.6% | [15] 89.6% | [16] 103% | [17] 102% | [18] 135% | [19] 129%

COc1ccc(C(=O)Nc2n[nH]c(Nc3ccccc3)c2C#N)cc1
inactive: [1] 110% | [2] 117% | [3] 106% | [4] 124% | [5] 101% | [6] 125% | [20] 104% | [7] 117% | [8] 104% | [9] 106% | [10] 119% | [12] 97.8% | [13] 103% | [14] 118% | [15] 97.3% | [16] 92.8% | [17] 98.3% | [18] 137% | [19] 109%

COc1ccc2nc(Nc3cccc(NC(=O)c4ccc(CN5CCCN(C)CC5)c(C(F)(F)F)c4)c3)ccc2c1
active: [1] -71.9% | [2] -39.8% | [3] -86.4% | [4] -47.3% | [5] 8.75% | [6] -53.1% | [7] -24.8% | [8] -73.4% | [9] -31.7% | [10] -54.2% | [11] -18.6% | [12] -58.3% | [14] -82.9% | [15] -9.02% | [16] -53.9% | [17] -56.2% | [18] -34% | [19] -49.4%

Cc1ccc2c(N)c(C(=O)Nc3ccc(OC(F)(F)F)cc3)sc2n1
active: [11] 9.66%
inactive: [1] 47.6% | [2] 47% | [3] 82.5% | [4] 68.4% | [5] 77.8% | [6] 59.1% | [7] 75.7% | [8] 97.5% | [9] 92.4% | [10] 82.1% | [12] 75.3% | [14] 86.3% | [15] 98.9% | [16] 42.9% | [17] 36.5% | [18] 70% | [19] 82.9%

COc1c(F)ccc(C(=O)Nc2ccc3nc(NC(=O)C4CCCN(S(=O)(=O)c5ccc(C(F)(F)F)cc5)C4)sc3c2)c1F (stereo not given)
active: [14] 9.04%
inactive: [1] 94.4% | [2] 81.3% | [3] 91.9% | [4] 94.6% | [5] 78% | [20] 76% | [7] 75.3% | [8] 62.9% | [9] 84.2% | [10] 88% | [11] 64.6% | [12] 89% | [13] 81.3% | [15] 68% | [16] 74.7% | [17] 68.4% | [18] 86.3%

CC(=O)Oc1ccccc1C(=O)[Se]CC(=O)Nc1cccc(C(F)(F)F)c1
active: [1] -50.9% | [2] -39.2% | [3] -16.5% | [4] -61.1% | [5] 0.365% | [6] -60.3% | [7] -61.3% | [8] -14.7% | [10] 8.88% | [12] -92.8% | [14] -25.5% | [15] 2.38% | [16] -76.8% | [17] -90.1% | [18] -24.2% | [19] -37.4%
inactive: [9] 19.7% | [11] 18.6%

CC(=O)Oc1ccc(/C=C/C(=O)N[C@@H](Cc2ccccc2)C(O)C(=O)NCc2ccccc2)cc1OC(C)=O (stereo not given in full)
inactive: [1] 93.3% | [2] 102% | [3] 83.4% | [4] 95.2% | [5] 56% | [6] 90% | [7] 87.7% | [8] 81.6% | [9] 91.1% | [10] 90.5% | [11] 77.1% | [12] 87.4% | [13] 72.7% | [14] 104% | [15] 68% | [16] 100% | [17] 71.2% | [18] 90.8% | [19] 85.3%

COc1ccc(C2=NN(C(C)=O)C(c3ccc(OCc4ccc(Cl)cc4)c(OC)c3)C2)cc1OC (stereo not given)
inactive: [1] 58% | [2] 49.9% | [3] 81.9% | [4] 76.2% | [5] 41.3% | [6] 37.1% | [7] 29% | [8] 57.9% | [9] 41.3% | [10] 51.3% | [11] 31% | [12] 48.1% | [13] 69.6% | [14] 52.9% | [15] 47.1% | [16] 37.8% | [17] 63.8% | [18] 40.2% | [19] 54.2%

COc1ccc(C(=O)/C=C/c2ccccc2Br)cc1S(N)(=O)=O
active: [1] -21.4% | [4] -18.7% | [5] 1.47% | [7] -81.4% | [8] -78% | [9] -72.8% | [10] -31.7% | [13] -20.8% | [14] -70% | [16] -76.6% | [17] -74.9% | [19] -11.7%
inactive: [2] 21.5% | [3] 20.6% | [6] 76.8% | [12] 62.3% | [15] 14.2% | [18] 15.5%

N#Cc1cnn(C(=O)c2ccccc2Br)c1NC(=O)c1ccc(Br)cc1Cl
inactive: [1] 104% | [2] 99.2% | [3] 100% | [4] 97.9% | [5] 105% | [6] 111% | [7] 93.9% | [8] 95.8% | [9] 102% | [10] 108% | [11] 105% | [12] 95.8% | [14] 100% | [15] 116% | [16] 94.9% | [17] 96.9% | [18] 98.5% | [19] 101%

NS(=O)(=O)c1ccc(-n2cc(-c3cccc(NC(=O)c4cc(Cl)cc(Cl)c4)c3)nn2)cc1
inactive: [1] 41.2% | [2] 105% | [3] 68.8% | [4] 51.2% | [5] 43.7% | [6] 98.4% | [20] 75.5% | [7] 27.1% | [8] 79.9% | [9] 76.4% | [10] 74.6% | [12] 77.6% | [13] 54.1% | [14] 87.9% | [15] 43.1% | [16] 75.6% | [17] 70.1% | [18] 83.2% | [19] 52.4%
